Reference: PubChem BioAssay
Records with an inconclusive call do not appear. Calls of active or inactive are those of the source.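 How the source made its calls, unless noted: active means normalized viability below 100% at a tested concentration; inactive means the rest.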

Key:
[1] = viability loss in pontine glioma line – cell-based, SU-DIPG-XVII, MIPE5.0, CellTiter-Glo, qHTS, dose response (AID 1347060; cut-off not given, nearly all actives have AC50 up to about 26 µM;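 further: cells exposed to compound for 48 hours before viability readout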); conditions: CellTiter-Glo ATP luminescence
[2] = viability loss in pontine glioma line – cell-based, SU-DIPG-XIII, MIPE4.0, CellTiter-Glo, qHTS, dose response (AID 1347061; cut-off not given, nearly all actives have AC50 up to about 37 µM;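 further: cells exposed to compound for 48 hours before readout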); conditions: CellTiter-Glo ATP luminescence
[3] = viability loss in pontine glioma line – cell-based, JHH-DIPG-1, MIPE4.0, CellTiter-Glo, qHTS, dose response (AID 1347062; cut-off not given, nearly all actives have AC50 up to about 27 µM;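 further: cells exposed to compound for two days before readout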); conditions: JHH-DIPG-1 viability, CellTiter-Glo ATP luminescence
[4] = viability loss in pontine glioma line – cell-based, SU-DIPG-IV, MIPE4.0, CellTiter-Glo, qHTS, dose response (AID 1347063; cut-off not given, nearly all actives have AC50 up to about 30 µM;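 further: compound exposure lasted 48 hours before the viability readout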); conditions: CellTiter-Glo ATP luminescence
[5] = viability loss in pontine glioma line – cell-based, SU-DIPG-XIII, MIPE5.0, CellTiter-Glo, qHTS, dose response (AID 1347064; cut-off not given, nearly all actives have AC50 up to about 23 µM;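 further: cells exposed to compound for 48 hours before the viability read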); conditions: CellTiter-Glo ATP luminescence
[6] = viability loss in pontine glioma line – cell-based, SU-DIPG-XXV, MIPE5.0, CellTiter-Glo, qHTS, dose response (AID 1347065; cut-off not given, nearly all actives have AC50 up to about 26 µM;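 further: cells exposed to compound for 48 hours before ATP readout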); conditions: CellTiter-Glo ATP luminescence
[7] = growth inhibition of DIPG cells – cell-based, MIPE4.0 library, CellTiter-Glo luminescence, qHTS (AID 1347066; cut-off not given, nearly all actives have AC50 up to about 30 µM;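 further: cells exposed to compound for 48 hours before readout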); conditions: SU-DIPG-VI viability, CellTiter-Glo ATP luminescence
[8] = JHH-DIPG-1 glioma cell viability, MIPE5.0 library, CellTiter-Glo luminescence, qHTS (AID 1347067; cut-off not given, nearly all actives have AC50 up to about 26 µM;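 further: cells exposed to compound for 48 hours before readout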); conditions: JHH-DIPG-1 glioma viability, CellTiter-Glo ATP luminescence
[9] = viability loss with induced miR-34 in A549 – imaging, A549 dox-inducible miR-34, nuclei and caspase counts, primary screen (AID 1347080;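 active means compounds whose cell count with miR-34 switched on is under 0.7 times the count with it off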); conditions: A549 miR-34 inducible, Hoechst nuclei count, 48 h
[10] = compounds altering HSF1 focus formation in cells – imaging, Selleck Cancer Library (AID 1347162; in the data active means plate-normalised HSF1 focus index below about 0.46); conditions: human cells, HSF1 nuclear foci imaging, at 10 µM; SSMD: measured here: HSF1 foci SSMD mean; cell count: measured here: cell number; plate-normalised HSF1 focus index: stronger effect = lower value
[11] = MELAS cybrid and Rieske KO viability enhancers – cell-based, MELAS cybrids, Rieske KO mouse fibroblasts, CellTiter-Glo, primary screen (AID 1508586;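 active means mean z-score across replicates of 1.96 or higher in either the MELAS or the Rieske mutant cell line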;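 further: z relative to plate mean and SD of compound and empty wells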); conditions: low glucose
[12] = drug combination growth inhibition, ovarian cancer – cell-based, oncology-focused library, rucaparib conditional, profiling panel (AID 1508598); conditions: patient-derived ovarian cancer cells, CellTiter-Glo viability, 144 h, stronger effect = lower value

CC(=O)Nc1cccc(-n2c(=O)n(C3CC3)c(=O)c3c(Nc4ccc(I)cc4F)n(C)c(=O)c(C)c32)c1
inactive: outcome [7] | fold change ([9]; stronger effect = lower value, cell number ratio, induced over uninduced) 1.15 | plate-normalised HSF1 focus index [10] 1.16 | z-score ([11]; MELAS cybrid survival, CellTiter-Glo 48 h, stronger effect = higher value) -0.421 | viability ([12]; at 0.000305 µM, OCI-C5x cells, with rucaparib 10 µM, 100% = cells with rucaparib alone) 123% | viability ([12]; at 0.000305 µM, OCI-C5x cells, without rucaparib) 120% | viability ([12]; at 0.000305 µM, OCI-P5x cells, with rucaparib 20 µM, 100% = cells with rucaparib alone) 109% | viability ([12]; at 0.000305 µM, OCI-P5x cells, without rucaparib) 102% | viability ([12]; at 0.00122 µM, OCI-C5x cells, with rucaparib 10 µM, 100% = cells with rucaparib alone) 102% | viability ([12]; at 0.00122 µM, OCI-C5x cells, without rucaparib) 122% | viability ([12]; at 0.00488 µM, OCI-C5x cells, with rucaparib 10 µM, 100% = cells with rucaparib alone) 105% | viability ([12]; at 0.00488 µM, OCI-C5x cells, without rucaparib) 113% | viability ([12]; at 0.0195 µM, OCI-C5x cells, with rucaparib 10 µM, 100% = cells with rucaparib alone) 111% | viability ([12]; at 0.0195 µM, OCI-C5x cells, without rucaparib) 109%
3760: cell count ([9]; measured here: total cells without miR-34 induction)
active: AC50 [1] 83.3 nM | AC50 [2] 235 nM | AC50 [3] 209 nM | AC50 [4] 3320 nM | AC50 [5] 83.3 nM | AC50 [6] 105 nM | AC50 [8] 41.7 nM | viability ([12]; at 0.00122 µM, OCI-P5x cells, with rucaparib 20 µM, 100% = cells with rucaparib alone) 89.6% | viability ([12]; at 0.00122 µM, OCI-P5x cells, without rucaparib) 89.5% | viability ([12]; at 0.00488 µM, OCI-P5x cells, with rucaparib 20 µM, 100% = cells with rucaparib alone) 75% | viability ([12]; at 0.00488 µM, OCI-P5x cells, without rucaparib) 74.2% | viability ([12]; at 0.0195 µM, OCI-P5x cells, with rucaparib 20 µM, 100% = cells with rucaparib alone) 72.4% | viability ([12]; at 0.0195 µM, OCI-P5x cells, without rucaparib) 76.7% | viability ([12]; at 0.0781 µM, OCI-C5x cells, with rucaparib 10 µM, 100% = cells with rucaparib alone) 88% | viability ([12]; at 0.0781 µM, OCI-C5x cells, without rucaparib) 88.8% | viability ([12]; at 0.0781 µM, OCI-P5x cells, with rucaparib 20 µM, 100% = cells with rucaparib alone) 51.6% | viability ([12]; at 0.0781 µM, OCI-P5x cells, without rucaparib) 55% | viability ([12]; at 0.313 µM, OCI-C5x cells, with rucaparib 10 µM, 100% = cells with rucaparib alone) 73.7% | viability ([12]; at 0.313 µM, OCI-C5x cells, without rucaparib) 82.7% | viability ([12]; at 0.313 µM, OCI-P5x cells, with rucaparib 20 µM, 100% = cells with rucaparib alone) 44.7% | viability ([12]; at 0.313 µM, OCI-P5x cells, without rucaparib) 53.7% | viability ([12]; at 1.25 µM, OCI-C5x cells, with rucaparib 10 µM, 100% = cells with rucaparib alone) 45.5% | viability ([12]; at 1.25 µM, OCI-C5x cells, without rucaparib) 78.2% | viability ([12]; at 1.25 µM, OCI-P5x cells, with rucaparib 20 µM, 100% = cells with rucaparib alone) 36.4% | viability ([12]; at 1.25 µM, OCI-P5x cells, without rucaparib) 37.4% | viability ([12]; at 5 µM, OCI-C5x cells, with rucaparib 10 µM, 100% = cells with rucaparib alone) 41.3% | viability ([12]; at 5 µM, OCI-C5x cells, without rucaparib) 52.7% | viability ([12]; at 5 µM, OCI-P5x cells, with rucaparib 20 µM, 100% = cells with rucaparib alone) 30.4% | viability ([12]; at 5 µM, OCI-P5x cells, without rucaparib) 34.2%
6560: cell count [10]
4330: cell count ([9]; measured here: total cells with miR-34 induction, stronger effect = lower value)
3.07: SSMD [10]
0.672: fold change ([9]; measured here: relative caspase fold change +Dox/-Dox)
-0.112: z-score ([11]; Rieske KO mouse fibroblast survival, CellTiter-Glo 72 h)
